Experimental data: PubChem BioAssay (NCATS)
Inconclusive results are not listed. Active and inactive are the calls of the source. The call rests on the fitted dose curve; in most records, active means well fitted curve in the direction sought with a large enough effect; inconclusive means small, poorly fitted or top-dose-only effect, or another doubt; inactive means no such curve, though single readings can be large; an effect the other way counts as inactive or inconclusive.

Columns and labels:
KB-3-1 = assay: Cytotoxic Profiling of Annotated Libraries Using Quantitative High-Throughput Screening (AID 1296008); settings: Five cell lines viability, CellTiter-Glo ATP luminescence, 48-72 h; max response: stronger effect = lower value; further: nearly all actives have a fitted effect of over 60% in size; on max response: on the % scale 0 is the no-effect control and ±100 the full control effect
Outline: (§1)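 Cytotoxicity was measured as CellTiter-Glo ATP luminescence, read after 10 min at room temperature. Compound treatment of the cells lasted 48 or 72 hr at 37 degrees Celsius in a qHTS format.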

NIH3T3 [1] = assay: as above; settings: Five cell lines viability, CellTiter-Glo ATP luminescence, 48-72 h; max response: stronger effect = lower value
Outline: as §1

HACAT = assay: qHTS assay to identify novel small-molecules to repurpose for Merkel cell carcinoma treatment (AID 1296009); settings: MCC and control cell lines, CellTiter-Glo viability, 72 h; at 44.8 µM (top of the series) unless noted; further: nearly all actives have a fitted effect of over 60% in size
Outline: (§2)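 72 hr, 37 degree celsius; NPC 8-pt / MIPE 11-pt dose response; compound pinned in DMSO; CellTiter-Glo, 10 min RT, luminescence; normalized to no-cell and DMSO controls.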

NIH3T3 [2] = assay: as above; settings: MCC and control cell lines, CellTiter-Glo viability, 72 h; at 44.8 µM (top of the series) unless noted
Outline: as §2

C33A = assay: Primary qHTS to identify gynecologic anti-cancer compounds using libraries of approved drugs and bioactive compounds (AID 1345084); settings: Gynecologic cancer cell panel viability, ATPlite luminescence, 48 h; series mostly up to 57.5 µM; further: on the % scale 0 is the no-effect control and ±100 the full control effect; nearly all actives have a fitted effect of over 55% in size
Outline: (§3)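 Cell viability after 48 h drug treatment, ATPlite luminescence readout; five doses.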

CAOV3 = assay: as above; settings: Gynecologic cancer cell panel viability, ATPlite luminescence, 48 h; series mostly up to 57.5 µM
Outline: as §3

CASKI = assay: as above; settings: Gynecologic cancer cell panel viability, ATPlite luminescence, 48 h; series mostly up to 57.5 µM
Outline: as §3

Es-2 = assay: as above; settings: Gynecologic cancer cell panel viability, ATPlite luminescence, 48 h; series mostly up to 57.5 µM
Outline: as §3

HeLa = assay: as above; settings: Gynecologic cancer cell panel viability, ATPlite luminescence, 48 h; series mostly up to 57.5 µM
Outline: as §3

Hek293T [3] = assay: as above; settings: Gynecologic cancer cell panel viability, ATPlite luminescence, 48 h, control line for the selectivity index; series mostly up to 57.5 µM
Outline: as §3

JEG-3 = assay: as above; settings: Gynecologic cancer cell panel viability, ATPlite luminescence, 48 h; series mostly up to 57.5 µM
Outline: as §3

OV90 = assay: as above; settings: Gynecologic cancer cell panel viability, ATPlite luminescence, 48 h; series mostly up to 57.5 µM
Outline: as §3

HEK293T [4] = assay: qHTS assay to identify novel small-molecules to repurpose for Merkel cell carcinoma treatment (AID 1296009); settings: MCC and control cell lines, CellTiter-Glo viability, 72 h; at 44.8 µM (top of the series) unless noted; further: nearly all actives have a fitted effect of over 60% in size
Outline: as §2

CRL-7250 = normal cell line; assay: as above; settings: MCC and control cell lines, CellTiter-Glo viability, 72 h; at 44.8 µM (top of the series) unless noted
Outline: as §2

COc1cc(C(=O)O[C@H]2[C@@H]3C=CO[C@@H](O[C@@H]4O[C@H](CO)[C@@H](O)[C@H](O)[C@H]4O)[C@@H]3[C@@]3(CO)O[C@@H]23)ccc1O
inactive: outcome (KB-3-1) | outcome (NIH3T3 [1]) | outcome (HACAT) inactive [at 17.4 µM] | outcome (NIH3T3 [2]) inactive [at 17.4 µM] | Potency (C33A) | Potency (CAOV3) | Potency (CASKI) | Potency (Es-2) | Potency (HeLa) | Potency (Hek293T [3]) | Potency (JEG-3) | Potency (OV90)

C=CC(C)(C)c1[nH]c2cccc3c2c1C[C@@H]1[C@@H]3[C@@H](OC(C)=O)[C@H](C)CN1C
inactive: max response (KB-3-1) 4.47% | outcome (NIH3T3 [1]) | outcome (HACAT) | outcome (HEK293T [4]) | outcome (NIH3T3 [2]) | Potency (C33A) | Potency (CAOV3) | Potency (CASKI) | Potency (Es-2) | Potency (HeLa) | Potency (Hek293T [3]) | Potency (JEG-3) | Potency (OV90)

CC1=CC2/C=C(\C)CCC(O)C3OC(C)(C)OC3CC(=O)OC23C(=O)NC(CC(C)C)C3C1C (stereo not drawn)
inactive: outcome (KB-3-1) | outcome (NIH3T3 [1]) | outcome (HACAT) inactive [at 17.4 µM] | outcome (NIH3T3 [2]) inactive [at 17.4 µM] | Potency (C33A) | Potency (CASKI) | Potency (Es-2) | Potency (HeLa) | Potency (Hek293T [3]) | Potency (JEG-3) | Potency (OV90)

CN(C)CCc1c[nH]c2ccc(CN3CCN(C)S3(=O)=O)cc12
inactive: max response (KB-3-1) -6.8% | outcome (NIH3T3 [1]) | outcome (HACAT) | outcome (NIH3T3 [2]) | Potency (C33A) | Potency (CASKI) | Potency (Es-2) | Potency (HeLa) | Potency (Hek293T [3]) | Potency (JEG-3) | Potency (OV90)

C=C(CO)C(=O)O[C@H]1C/C(C)=C/CC/C(CO)=C/[C@H]2OC(=O)C(=C)[C@H]12
inactive: outcome (KB-3-1) | outcome (NIH3T3 [1]) | outcome (HACAT) | outcome (NIH3T3 [2]) | Potency (C33A) | Potency (CASKI) | Potency (Es-2) | Potency (HeLa) | Potency (Hek293T [3]) | Potency (JEG-3) | Potency (OV90)

C[C@@](O)(COc1ccc(C#N)cc1)C(=O)Nc1ccc(C#N)c(C(F)(F)F)c1
inactive: max response (KB-3-1) 2.83% | outcome (NIH3T3 [1]) | outcome (HACAT) | outcome (NIH3T3 [2]) | Potency (C33A) | Potency (CASKI) | Potency (Es-2) | Potency (HeLa) | Potency (Hek293T [3]) | Potency (JEG-3) | Potency (OV90)

COC(=O)C1(C)CCC(O)C2(C)c3c(O)cc(C(C)C)cc3C(O)C(OC(C)=O)C12 (stereo not drawn)
inactive: outcome (KB-3-1) | max response (NIH3T3 [1]) 0.503% | outcome (CRL-7250) inactive [at 17.4 µM] | outcome (HEK293T [4]) inactive [at 17.4 µM] | Potency (C33A) | Potency (CASKI) | Potency (Es-2) | Potency (HeLa) | Potency (Hek293T [3]) | Potency (JEG-3) | Potency (OV90)

CN1C(=O)N(c2ccc(C#N)c(C(F)(F)F)c2)C(=O)[C@]1(CO)c1ccccc1
inactive: outcome (KB-3-1) | outcome (NIH3T3 [1]) | outcome (CRL-7250) | outcome (NIH3T3 [2]) | Potency (C33A) | Potency (CASKI) | Potency (HeLa) | Potency (Hek293T [3]) | Potency (JEG-3) | Potency (OV90)

C[C@@]12C[C@@H](c3ccoc3)OC(=O)C1CC[C@]1(C)[C@H]2[C@H]2C=C[C@]1(O)C(=O)O2 (stereo partly drawn)
inactive: max response (KB-3-1) 3.68% | outcome (NIH3T3 [1]) | outcome (CRL-7250) | outcome (HEK293T [4]) | outcome (NIH3T3 [2]) | Potency (C33A) | Potency (CAOV3) | Potency (CASKI) | Potency (Es-2) | Potency (HeLa) | Potency (Hek293T [3]) | Potency (JEG-3) | Potency (OV90)

CCN1C[C@]2(OC(=O)c3ccccc3NC(C)=O)CC[C@H](OC)[C@@]34[C@@H]2C[C@@H]([C@@H]13)[C@@]1(O)C[C@H](OC)[C@H]2C[C@@H]4[C@]1(O)[C@H]2OC
inactive: max response (KB-3-1) 6.81% | outcome (NIH3T3 [1]) | outcome (HACAT) | outcome (NIH3T3 [2]) | Potency (C33A) | Potency (CASKI) | Potency (Es-2) | Potency (HeLa) | Potency (Hek293T [3]) | Potency (JEG-3) | Potency (OV90)

CN1CCC[C@@H]1Cc1c[nH]c2ccc(Nc3ncccc3[N+](=O)[O-])cc12
inactive: max response (KB-3-1) -5.99% | outcome (NIH3T3 [1]) | outcome (CRL-7250) | outcome (NIH3T3 [2]) | Potency (C33A) | Potency (CASKI) | Potency (Es-2) | Potency (HeLa) | Potency (JEG-3) | Potency (OV90)

CN1CCCC1CCOC(c1cc2nccc(C(=O)O)c2[nH]1)c1ccccc1Cl (stereo not drawn)
inactive: max response (KB-3-1) 7.27% | outcome (NIH3T3 [1]) | outcome (CRL-7250) | outcome (NIH3T3 [2]) | Potency (C33A) | Potency (CAOV3) | Potency (CASKI) | Potency (Es-2) | Potency (HeLa) | Potency (Hek293T [3]) | Potency (JEG-3) | Potency (OV90)

COC1=CC(=O)O[C@@H](CCc2ccccc2)C1
inactive: outcome (KB-3-1) | outcome (NIH3T3 [1]) | outcome (CRL-7250) | outcome (NIH3T3 [2]) | Potency (C33A) | Potency (CASKI) | Potency (Es-2) | Potency (HeLa) | Potency (Hek293T [3]) | Potency (JEG-3) | Potency (OV90)

C/C=C(\C)C(=O)OC1C(C)OC(OC2C(C)OC(OC3CCC4(C)C(=CCC5C4CCC4(C)C(C(C)OC6OC(COC7OC(CO)C(O)C(O)C7O)C(O)C(O)C6O)CCC54O)C3)CC2OC)C(O)C1OC (stereo not drawn)
inactive: max response (KB-3-1) 0.359% | outcome (NIH3T3 [1]) | outcome (HACAT) inactive [at 9.27 µM] | outcome (NIH3T3 [2]) inactive [at 9.27 µM] | activity change, negative = cytotoxicity (C33A) 7.57% [at 11.6 µM] | activity change, negative = cytotoxicity (CASKI) 9.44% [at 11.6 µM] | activity change, negative = cytotoxicity (Es-2) 4.35% [at 11.6 µM] | activity change, negative = cytotoxicity (HeLa) 3.42% [at 11.6 µM] | activity change, negative = cytotoxicity (Hek293T [3]) 8.11% [at 11.6 µM] | activity change, negative = cytotoxicity (JEG-3) -0.0196% [at 11.6 µM] | activity change, negative = cytotoxicity (OV90) -0.455% [at 11.6 µM]
